# Compound activity from PubChem.
# Only some compounds are listed: those with a hit (about 3.5% of all), similar ones and a draw of the others.
# FBW7 act: FBW7 E3 ligase activators, primary screen, biochemical, AlphaScreen, human; AlphaScreen FBW7–phospho-cyclin E peptide binding, activator screen; normalized activity (activation), % at 26.1 µM; 650,000 tested, 0.13% active; AID 1259310, 2017; in the data active = normalized activity above about 1.9%;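 note: purified mutant Fbw7 with reduced substrate affinity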
# Target sequence (Q969H0 whole entry, looked up): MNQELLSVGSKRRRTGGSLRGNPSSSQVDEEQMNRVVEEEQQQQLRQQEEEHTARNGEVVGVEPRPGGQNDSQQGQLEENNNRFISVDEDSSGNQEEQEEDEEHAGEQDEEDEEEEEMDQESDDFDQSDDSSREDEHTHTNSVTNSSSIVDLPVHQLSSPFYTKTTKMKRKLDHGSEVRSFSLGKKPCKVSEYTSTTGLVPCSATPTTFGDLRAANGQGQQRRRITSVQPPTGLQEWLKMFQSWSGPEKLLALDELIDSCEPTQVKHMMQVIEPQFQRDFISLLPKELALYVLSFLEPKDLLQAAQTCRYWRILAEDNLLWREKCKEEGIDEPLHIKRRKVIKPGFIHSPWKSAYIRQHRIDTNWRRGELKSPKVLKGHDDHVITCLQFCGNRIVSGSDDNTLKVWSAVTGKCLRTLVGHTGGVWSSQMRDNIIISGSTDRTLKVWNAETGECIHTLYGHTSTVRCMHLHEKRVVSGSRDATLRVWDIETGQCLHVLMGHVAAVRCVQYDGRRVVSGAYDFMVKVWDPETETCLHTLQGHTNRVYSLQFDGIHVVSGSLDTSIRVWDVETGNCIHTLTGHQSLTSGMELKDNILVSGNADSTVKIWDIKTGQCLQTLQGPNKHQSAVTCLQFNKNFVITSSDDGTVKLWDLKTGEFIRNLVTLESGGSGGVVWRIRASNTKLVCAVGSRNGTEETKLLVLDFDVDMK
# GPR151 activ: activators of human GPR151, primary screen, cell-based, PathHunter beta-arrestin, luminescence | G-protein coupled receptor 151 (Homo sapiens), Q8TDV0 | PathHunter beta-arrestin GPR151 cells | activation, % at 11.2 µM | 650,000 tested, 1% active | AID 1508602, 2020; in the data active = activation above about 4.9%;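 note: 0% = median of compound wells and 100% = cells with positive control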
# MITF primary: MITF inhibitors, primary screen, biochemical, AlphaScreen, human | Microphthalmia-associated transcription factor (Homo sapiens), O75030 | AlphaScreen MITF homodimerization, bead proximity signal | inhibition, % at 2.6 µM | 650,000 tested, 0.91% active; in the data active = inhibition above about 50%;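 note: 0% = vehicle wells with protein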
# TEAD-YAP block: TEAD-YAP interaction inhibition, primary screen, TEAD-YAP interaction inhibitor project, luminescence, HEK-TIYL cells. TEAD-Gal4/YAP UAS-luciferase luminescence. inhibition, % at 9.12 µM. 640,000 tested, 1.4% active. AID 1259422, 2018; in the data active = inhibition above about 32%;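 note: 0% = median of test compound wells and 100% = reference inhibitor wells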
# * marks the source's active call; other numbers are inactive results.
SMILES,FBW7 act,GPR151 activ,MITF primary,TEAD-YAP block
COc1ccc2nc(NC(=O)c3cc([N+](=O)[O-])ccc3Cl)sc2c1,0,-1,-2,33*
COC(=O)c1cccc(NC(=O)c2ccc[n+](C)c2)c1,0,0,-3,-3
CCn1c(CCCCCNC(C)=O)nc2ccccc21,0,0,-12,1
Nc1ncnc(N/N=C/c2cccnc2)c1[N+](=O)[O-],0,-3,-1,20
CC(C)(O)/C(CCc1ccccc1)=N/Nc1ccc([N+](=O)[O-])cc1[N+](=O)[O-],0,0,-12,-6
Nc1c(C(=O)Nc2cccc3ccccc23)sc2nc3c(cc12)C(=O)CCC3,0,-1,0,61*
O=C(O)COc1ccc(/C=C/c2nc3ccccc3s2)cc1,0,-8,-3,72*
COc1nn(C)cc1C(=O)Nc1cccc(-c2cn3c(n2)SCC3)c1,0,-1,0,-14
COc1ccc(C(=O)Nc2cccc(C)c2)cc1,0,-9,-4,66*
Brc1ccc(CSc2nn3cnnc3s2)cc1,0,0,-10,53*
Cc1cc(O)ccc1C1CCCCC1,0,0,-1,8
CCOc1ccccc1-n1c(C)cc(/C=C2\C(=N)N3C(C)=CSC3=NC2=O)c1C,1,1,-2,7
C=CCN1C(=O)C(=O)c2cc(Br)ccc21,0,0,16,62*
O=C(Cn1cncn1)N/N=C/c1ccccc1Cl,0,1,12,1
O=C(Oc1ccc(N2C(=O)C3CCCCC3C2=O)cc1)c1ccc([N+](=O)[O-])cc1 (configuration not stated),0,1,10,5
CC(=O)Nc1ccc(NC(=O)c2cncc(-c3ccccc3)c2)cc1,0,0,-5,-1
O=C(CCc1ccccc1)NC(c1ccc2c(c1)OCO2)c1ccc2cccnc2c1O (configuration not stated),-1,-1,16,83*
CCN(CC)c1ccc(/C=C/c2nc3ccccc3s2)cc1,-1,-1,-10,64*
CC(C)c1ccc(OCC(=O)Nc2nccs2)cc1,0,-3,8,81*
CCOC(=O)C(C)Oc1cc(OC(C)C(=O)OCC)c2c3c(c(=O)oc2c1)CCCC3 (configuration not stated),0,-1,6,16
CC(=O)NC(c1ccc(N(C)C)cc1)c1ccc2cccnc2c1O (configuration not stated),-2,-1,59*,82*
Cc1cc(=O)oc2cc(NC(=O)Cn3ncc4c3-c3ccccc3OC4)ccc12,0,0,-1,49*
C=CCN=C(CC)C1=C(O)CC(C)(C)CC1=O,0,-1,1,-3
Cc1nnc2sc(-c3cccc(NC(=O)COc4ccccc4[N+](=O)[O-])c3)nn12,1,-1,16,2
CCOC(=O)c1c(N)sc(C(=O)Nc2ccccc2)c1C,0,-5,3,32*
SMILES,FBW7 act,GPR151 activ,MITF primary,TEAD-YAP block
COc1ccccc1CCNC(=O)c1ccc2c(c1)CC(c1nc3ccc(-c4ccnc(N)n4)cc3[nH]1)CO2 (configuration not stated),3.0*,-1,-7,29
COc1ccc2c(c1)OC/C(=C\c1ccc(OC)c(O)c1)C2=O,1,0,1,42*
Cc1ccc(C)c(N=Cc2ccc(O)c(O)c2)c1,0,-1,-32,-3
CCOC(=O)C(CCCOc1ccc(OC)cc1)C(=O)OCC,0,-1,-8,15
CCN1/C(=C/c2cc[n+](-c3ccc(Cl)cc3)cc2)C=Cc2ccccc21,-1,1,28,91*
C=CCc1cccc2cc(C(=O)Nc3cccc(O)c3)c(=O)oc12,0,-1,19,58*
CN(C)CCNC(=O)c1ccc2c(c1)CC(c1nc3ccc(-c4ccnc(N)n4)cc3[nH]1)CO2 (configuration not stated),0,-1,38,-2
CC1(C)C(=O)Nc2ccccc2N1C(=O)CCl,0,0,-8,48*
O=c1cnn([C@@H]2O[C@H](CO)[C@@H](O)[C@H]2O)c(=O)[nH]1,0,1,-2,48*
Oc1c(CN2CCN(c3cccc(Cl)c3)CC2)cc(Cl)c2cccnc12,-1,0,8,7
C/C(=C\c1ccco1)CN1CCc2nnc(CCNC(=O)C3CCC3)n2CC1,0,2,5,5
Cc1ccc(NC(=O)/C=C2/c3ccccc3CC(C)(C)N2C)cc1,0,1,11,-12
COc1ccccc1C1C(C#N)=C(N)Oc2c1sc1ccccc21 (configuration not stated),0,0,-10,33*
O=C(Nc1ccc(Cl)cc1)c1cc2ccccc2cc1NS(=O)(=O)c1ccccc1,0,1,11,53*
COc1ccc(-c2nc(N3CCN(C)CC3)[nH]c(=O)c2C#N)cc1,0,-1,4,-2
CC(=O)NC(CC(C)C)C(=O)NC(Cc1ccccc1)C(N)=O (configuration not stated),2.5*,0,6,-2
CCN(CC)c1nc(Nc2ccccc2)nc(Nc2cc(OC)c(OC)c(OC)c2)n1,0,0,9,-1
CCN1CCN(c2ncn(-c3ccc(Nc4nccc(-c5cncc(N6CCOCC6)c5)n4)cc3)n2)CC1,0,2,6,60*
O=C(Cc1ccccc1)Nc1ccc2oc(-c3cccc(I)c3)nc2c1,0,0,-13,-7
CCC(=O)Nc1ccccc1N1CCCC1,0,2,4,5
CNC(=O)c1ccccc1Nc1cc(Nc2ccc3c(c2)CCC(=O)N3C)ncc1C(F)(F)F,0,-1,-2,78*
COc1ccccc1/C=C1/SC(=S)N(CCCC(=O)O)C1=O,0,1,-1,46*
COc1ccc(C(=O)NC(=S)Nc2cccc(NC(=O)c3ccco3)c2)cc1,0,-1,9,33*
Cc1cc(C)cc(OCC(=O)Nc2ccc(S(=O)(=O)Nc3cc(C)nc(C)n3)cc2)c1,0,-1,-3,-2
CCNc1nc(Nc2ccccc2)c2cnn(C)c2n1,0,0,4,3
SMILES,FBW7 act,GPR151 activ,MITF primary,TEAD-YAP block
CCCCNc1nc(Nc2ccccc2C)c2cnn(C)c2n1,0,1,-14,8
CCOC(=O)c1[nH]c(C)c(C(=O)NCc2ccc(OC)cc2)c1C,0,2,0,3
c1ccc(COc2ccc(OCCCCN3CCNCC3)cc2)cc1,0,0,56*,-14
O=C(CC1CCCCC1)Nc1ccc(S(=O)(=O)N2CC3CC(C2)c2cccc(=O)n2C3)cc1 (configuration not stated),0,0,5,1
CCOC(=O)CN=C(C)c1c(C)[nH]n(-c2nc3ccccc3s2)c1=O,0,-10,4,49*
CCC(C)n1c(SCc2ccccc2C)nc2ccsc2c1=O (configuration not stated),0,1,-24,47*
CCNC(=O)N1CCN(Cc2nc3ccccc3[nH]2)CC1,0,-1,8,-2
